Among all 13,000 compounds or so, about 3,200 (25%) showed an effect of 50% or more. Some of the results follow.
System: P. falciparum stage V gametocytes
Parameters: BacTiter-Glo ATP luminescence viability of purified stage V gametocytes in 384-well plates, per cent inhibition versus DMSO
Settings: 48 h, 5 µM; inhibitor

SMILES | % Inhibition
COc1cccc2cc(C(=O)N[C@@H](CC(C)C)C(=O)NC3CC[C@@H](C)N(C(=O)Nc4ccncc4)CC3=O)oc12 (stereo partly drawn) [TCMDC-134320] | -6.979%
CC[C@H](NC(=O)c1ccc(NC(=O)OC(C)(C)C)cc1)C(=O)N[C@@H](CO)C(=O)NCCCCc1ccccc1 [TCMDC-137189] | 5.299%
COc1cccc(CNC(=O)c2ccnc(-c3ccc(CNCCOc4ccccc4)cc3)c2)c1 [TCMDC-134501] | 1.442%
COc1ccc(CCNCCCCNCCc2ccc(OC)c3ccccc23)c2ccccc12 [TCMDC-137961] | 106.4%
CC(=O)Nc1nc(C(=O)Nc2ccc(-c3ccc(-c4nc5c(C)cccc5[nH]4)cc3)cc2)cs1 [TCMDC-137125] | -51.44%
CC(C)CNCc1cccc(-c2ccc(CN(CCCN3CCN(C)CC3)C(=O)CCC3CCCC3)cc2)c1 [TCMDC-140558] | 107.6%
CCc1ccc(NC(=O)c2ccc(CN3CCCN(Cc4cccc(O)c4)CC3)cc2)cc1 [TCMDC-136439] | -0.6993%
CCOC(=O)C1=C(C)NC2=C(C(=O)CC(C)(C)C2)C1c1ccc(Cl)cc1 (stereo not drawn) [TCMDC-123497] | 10%
CN(C)C(CNC(=O)c1cc(-c2ccncc2)c(-c2ccc(NC(=O)Nc3cccc(F)c3)cc2)o1)c1ccccc1 (stereo not drawn) [TCMDC-135782] | 6.274%
CC[C@H]1CN2CC[C@H]1C[C@H]2[C@H](O)c1cc(-c2ccccc2F)nc2ccc(OC)cc12 [TCMDC-141193] | 19.12%
COc1cccc(C(=O)N2CCN(Cc3cccc(NC(=O)c4cccs4)c3)CC2)c1 [TCMDC-136327] | -13.29%
CC(=O)NC1=NC(C)(C)N(OCc2ccc(Cl)c(Cl)c2)C(NC(C)=O)=N1 [TCMDC-131594] | -1.877%
O=C(Nc1ccc([N+](=O)[O-])cc1Br)c1cc2ccccc2nc1Cl [TCMDC-124537] | 29.24%
CC(Cc1ccc(OCC(=O)NCC2CCN(CCc3cccc(Cl)c3)CC2)cc1)NCCc1cccc(Cl)c1 (stereo not drawn) [TCMDC-139834] | 46.25%
Cn1cnc(CCNC(=O)c2cccc(-c3ccc(-c4nc5cc(F)ccc5[nH]4)cc3)c2)c1 [TCMDC-132492] | 7.487%
O=C(c1cc(C(=O)NCc2ccc(Cl)cc2)c(=O)n(Cc2ccc(Cl)cc2)c1)c1cc(F)ccc1O [TCMDC-125145] | -12.34%
N#Cc1ccc(N[C@@H](CC2CCCCC2)C(=O)NCc2cc(Cl)cc(Cl)c2)c2ccccc12 [TCMDC-136626] | 13.09%
Cc1cc(N(C)CCCN(C)C)nc(Nc2ccc(Cl)cc2)n1 [TCMDC-136887] | 28.42%
COc1cc(CNc2ccc(N3CCCC3)cc2)cc(Cl)c1OC [TCMDC-124518] | 100.8%
CC(C)c1cccc(C(C)C)c1NC(=O)NNC(=O)c1ccc(CCN2CCC(c3nc(COCC(F)(F)F)c(-c4ccc(F)cc4)o3)CC2)cc1 [TCMDC-131908] | -22.37%
Oc1ccc(CCNc2nc(NCc3ccccc3Oc3ccc(C(F)(F)F)cc3)nc(N3CCNCC3)n2)cc1 [TCMDC-134133] | -9.208%

SMILES | % Inhibition
O=C(Cc1cnc[nH]1)Nc1cccc(-c2ccc(-c3nc4ccc(C(F)(F)F)cc4[nH]3)cc2)c1 [TCMDC-136952] | -24.24%
Cc1cc(N[C@@H](CC(C)C)C(=O)NCc2cccc(F)c2)nc(NCCc2ccc(F)cc2)n1 [TCMDC-134792] | 53.15%
CC[C@H](C)CNC(=O)c1cncc(-c2cccc(CNCCCc3ccccc3)c2)c1 [TCMDC-134221] | 19.08%
C=CCNC(=O)C(C)c1ccc2cc(OC)ccc2c1 (stereo not drawn) [TCMDC-132021] | 24.74%
Cc1cccc2[nH]c(-c3ccc(-c4ccc(CNCc5ccccc5)cc4)cc3)nc12 [TCMDC-132701] | -18.64%
O=c1cc(NCCCNC2CCc3ccc(Cl)cc32)[nH]c2ccccc12 (stereo not drawn) [TCMDC-139365] | 84.72%
c1ccc(C(OCCC2CCN(Cc3cccc4cccnc34)CC2)c2ccccc2)cc1 [TCMDC-136047] | -51.83%
O=S(=O)(NCCN1CCCC1)c1ccc(-c2ccc(CNC3Cc4ccccc4C3)cc2)cc1F [TCMDC-132237] | 105.2%
CCN1CCC(N(Cc2ccc(-c3ccc(C(F)(F)F)cc3)cc2)C(=O)Cn2c(CCc3cccc(F)c3F)cc(=O)c3c2CCC3)CC1 [TCMDC-141265] | 65.76%
CC(C)(C)NCCN(Cc1ccc(-c2ccc(C(F)(F)F)cc2)cc1)C(=O)Cn1c(CCc2cccc(F)c2F)nc(=O)c2c1CCC2 [TCMDC-140979] | 113.3%
CC(C)S(=O)(=O)N1CCN(Cc2ccc3c(c2)nc(NC(=O)c2ccsc2)n3C[C@H](O)c2ccccc2)CC1 [TCMDC-138569] | -9.312%
CC1CN(c2cnn(C/C=C/c3ccc(NC(=O)c4ccc([N+](=O)[O-])cc4)cc3)c(=O)c2Cl)CC(C)N1 (stereo not drawn) [TCMDC-132467] | 91.62%
COc1ccc(CCNc2nc(SCc3ccccc3Cl)nc3ccccc23)cc1OC [TCMDC-125569] | 33.86%
c1ccc(-c2ccc(-c3csc(Nc4ccncc4)n3)cc2)cc1 [TCMDC-139026] | 62.72%
COc1cc(Cc2cnc(N)nc2N)ccc1OCc1ccc(NC(C)=O)cc1 [TCMDC-138675] | 89.66%
COc1ccc(CNC2Cc3ccccc3C2)cc1-c1ccc(S(=O)(=O)NCCN2CCCC2)s1 [TCMDC-132258] | 106.2%
Cn1ccc(C(=O)Nc2ccc3c(c2)CN(Cc2ccc(N4CCCC4)o2)CCC3)n1 [TCMDC-134722] | -3.632%
CCC1=C(C[C@H]2NCCc3cc(OC)c(OC)cc32)C[C@H]2c3cc(OC)c(OC)cc3CCN2C1 [TCMDC-131825] | 95.62%
CC(C)[C@H]1CC[C@H](C)C[C@@H]1OC(=O)N[C@@H](Cc1ccc(O)cc1)C(=O)NC1CCN(Cc2ccc(OCCCN(C)C)cc2)C1 (stereo partly drawn) [TCMDC-140497] | 106.1%
CCCN1CCN(Cc2ccc(C(=O)Nc3ccc(Cl)cc3)cc2)CC1 [TCMDC-136387] | 3.347%
N=C(N)c1ccc(NCc2cccc(C(=O)O)c2)cc1 [TCMDC-136136] | -78.43%
